Compound activity as filed in PubChem.
GAA glycogen mod: alters human alpha-glucosidase cleavage of glycogen. P10253. recombinant GAA, glycogen substrate, Amplex Red glucose oxidase fluorescence. Potency, µM (top dose mostly 76.4 µM), for the others: at the top dose activity change, negative = inhibition, actives largely listed as inhibitors. hit rate 0.38% among 300,000;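 note: potency is the fitted concentration of half-maximal effect; 0% = full enzyme reaction and -100% = no-enzyme basal signal; the screen sought inhibitors and activators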
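Recombinant enzyme (4 nM final) with compounds titrated up to 77 uM and bovine liver glycogen (30 ug) in citrate pH 5.0, 0.01% Tween-20, 37 C 40 min. Released glucose detected by Amplex Red/glucose oxidase (Ex 573/Em 610); AC50 from Hill fits.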
GAA inhib: blocks human lysosomal alpha-glucosidase. P10253. purified human GAA, 4-MU-alpha-glucoside fluorescence. Potency, µM (highest dose often 76.9 µM), for the others: at the highest dose activity change, negative = inhibition, hits mostly inhibitors. hit rate 0.005% among 200,000;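 note: potency is the fitted concentration of half-maximal effect; plate controls were uninhibited enzyme wells for no effect and no-enzyme background for full effect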
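qHTS format, compound range up to 77 uM. Human lysosomal enzyme at 4 nM, 400 uM 4-MU glucoside substrate, pH 5.0, 20 min room temperature; fluorescence after alkaline stop gives activity normalized to controls.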
aGal spleen mod: inhibits or activates alpha-galactosidase in human spleen homogenate | P06280 | human spleen homogenate, 4MU-alpha-Gal fluorescence, 40 min | Potency, µM (highest dose often 80 µM), inactives show at the highest dose activity change, negative = inhibition, actives largely listed as inhibitors | hit rate 0.008% among 240,000 | AID 2107;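 note: potency is the fitted concentration of half-maximal effect; 0% = enzyme with vehicle and -100% = no enzyme basal signal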
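Fluorogenic readout (Ex 365/Em 440 nm) of 4-methylumbelliferone released from 1 mM 4-MU-alpha-galactoside by spleen homogenate, 40 min at 37C, pH 5.0. Data normalized to no-enzyme and enzyme controls; Hill-equation AC50 from compound titrations.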
GLA inh pH 4.5: alpha-galactosidase A (human) inhibition, pH 4.5; P06280; purified enzyme, 4-MU-alpha-Gal fluorescence, pH 4.5; activity change, negative = inhibition, % at 105 µM; 230,000 tested, under 10 active;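 note: 0% = full activity with enzyme and -100% = basal without enzyme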
Target sequence (P06280 whole entry, looked up): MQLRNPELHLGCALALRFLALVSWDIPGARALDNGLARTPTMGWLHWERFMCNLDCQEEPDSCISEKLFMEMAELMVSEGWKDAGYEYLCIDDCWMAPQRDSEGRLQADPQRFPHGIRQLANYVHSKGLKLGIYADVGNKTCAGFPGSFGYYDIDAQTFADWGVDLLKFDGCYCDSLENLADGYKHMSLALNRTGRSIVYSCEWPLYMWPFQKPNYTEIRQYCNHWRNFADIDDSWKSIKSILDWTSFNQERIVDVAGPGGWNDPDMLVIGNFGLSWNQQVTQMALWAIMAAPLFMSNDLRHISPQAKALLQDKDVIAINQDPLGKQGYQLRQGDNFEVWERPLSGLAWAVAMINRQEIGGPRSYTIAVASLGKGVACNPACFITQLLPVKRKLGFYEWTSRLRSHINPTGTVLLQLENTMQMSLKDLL
GAA spleen mod: inhibitors or activators of human alpha-glucosidase in spleen homogenate | human spleen homogenate, 4-MU-alpha-glucoside fluorescence | P10253 | hit rate 0.006% among 240,000 | Potency, µM (top dose mostly 79.9 µM), for inactives: at the top dose activity change, negative = inhibition, actives largely listed as inhibitors;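 note: potency is the fitted concentration of half-maximal effect; 0% = enzyme with vehicle and -100% = no enzyme basal signal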
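Human spleen homogenate (1 ug) incubated with compounds and 1 mM 4-methylumbelliferyl-alpha-D-glucopyranoside in pH 5.0 citrate/phosphate buffer, 37 C, 40 min. Stopped at pH 10; 4-MU fluorescence (Ex 365/Em 440 nm); AC50 by Hill fit.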
N370S GC mod: inhibits or activates N370S mutant glucocerebrosidase; P04062; N370S GC spleen homogenate, 4MU-glucoside fluorescence; Potency, µM (top dose mostly 59.4 µM), inactives show top-dose activity change, negative = inhibition, most hits filed as inhibitors; hit rate 0.092% among 330,000;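 note: potency is the fitted concentration of half-maximal effect; 0% = full enzyme activity and -100% = no enzyme basal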
Numbers without * were called inactive; u = inconclusive; x = no result shown; [ ] = remark or other dose. Rows were chosen to be rich in hits. Some 0.43% of all compounds tested hit in one or more screens of this group. Calls come from the whole dose curve; as a rule, active = well fitted curve in the direction sought with a large enough effect; inconclusive = small, poorly fitted or top-dose-only effect, or another doubt; inactive = no such curve, though single readings can be large; an effect the other way counts as inactive or inconclusive.

SMILES	GAA glycogen mod	GAA inhib	aGal spleen mod	GLA inh pH 4.5	GAA spleen mod	N370S GC mod
CNNC(=S)NCCC1=CCCCC1	-21.4%	2.4%	-2.5%	0.1	-5.6%	20.4%
O=c1ccc2cc(O)c(O)cc2o1	6.31µM*	u	u	u	5.2%	u
COc1ccc(-c2nc3ncccn3c2Nc2ccc3c(c2)OCCO3)cc1	u	-2.4%	8.0%	0.4	0.1%	8.7%
Nc1ccccc1C(=O)Nc1cccc(C(=O)O)c1	-6.6%	4.7%	2.0%	-4.2	9.9%	6.9%
N=c1c2c(-c3ccccc3)c(-c3ccccc3)n(Cc3ccccc3)c2ncn1CCCn1ccnc1	2.3%	u	0.7%	-30.9	-1.7%	2.24µM*
CCCCCC(=O)NC(=S)Nc1ccc(Br)cc1C	6.0%	-4.1%	-3.5%	-1.1	-7.3%	-5.6%
Cc1nc(Nc2ccc(O)cc2)c2c3c(sc2n1)CCCC3	14µM*	-9.5%	10.4%	-5.4	7.6%	11.2µM*
COc1cc(/C=N/NC(=O)NC2CCCCC2)cc(OC)c1O	-9.0%	x	-4.0%	-10.0	-0.9%	7.1%
Cc1ccc(CNc2ccc(N3CCOCC3)c(Cl)c2)cc1	x	x	x	x	x	9.0%
N=c1c2c(-c3ccccc3)c(-c3ccccc3)n(Cc3ccccc3)c2ncn1CCO	4.9%	u	-16.1%	u	-19.0%	3.98µM*
Nc1cc(C(=O)O)ccc1Nc1ccc(F)c(F)c1	12.5µM*	-5.6%	4.6%	0.1	3.2%	-4.2%
COC(=O)[C@@H](NC(=O)O[C@@H]1C(=O)c2cc(OC)ccc2O[C@H]1c1cccc(OC)c1)C(C)C	x	x	4.2%	-5.2	4.1%	-0.2%
O=C1Cc2cc(S(=O)(=O)N3CCN(c4ccccc4)CC3)ccc2N1	2.6µM*	x	x	x	x	-6.7%
COc1ccc(NCc2nnc(SCC(=O)c3ccc(OC)cc3)n2C)cc1	12.5µM*	7.2%	-4.0%	1.9	-0.8%	-22.7%
Nc1cc(C(=O)O)ccc1Nc1ccccc1	12.5µM*	u	17.7%	13.9	3.3%	13.2%
CCn1c(SCC(=O)c2ccc(O)c(O)c2)nnc1-c1ccc(C)cc1	12.5µM*	-4.7%	-6.7%	3.4	-4.0%	-17.0%
Cc1[nH]c2ccccc2c1/C=N/NC(N)=S	u	x	8.6%	-1.1	-25.6%	-10.7%
Cc1ccccc1NS(=O)(=O)c1ccc(C(=O)N2CCCC2)cc1	x	x	x	x	x	2.1%
Cc1ccc(-c2nc3ccc(Br)cn3c2Nc2ccc3c(c2)OCO3)o1	-12.1%[76.3 µM]	x	x	x	x	x
CN(C)/N=C/c1c(O)ccc2ccccc12	14.1µM*	-0.5%	1.4%	-1.5	-0.3%	-6.9%
CSc1cccc(-n2cc(-c3ccc4c(c3)OCO4)[nH]c2=O)c1	35.2µM*	-2.8%	-16.7%	2.8	-5.8%	-21.7%
CCOc1ccc(NC(=O)N2CCN(c3nc4ccccc4s3)CC2)cc1	-10.6%	-2.2%	-6.8%	2.5	-6.2%	-11.8%
O=[N+]([O-])c1ccccc1NC(=S)N/N=C/c1ccc(O)c(O)c1	3.55µM*	-7.3%	-9.3%	3.1	-5.7%	-10.9%
CNNC(=S)Nc1cccc(C(F)(F)F)c1	-29.4%	-1.4%	4.2%	-9.6	-0.5%	11.0%
CCOc1cccc(/C=N/NC(=S)Nc2ccccc2[N+](=O)[O-])c1O	2.5%	2.8%	-5.8%	-7.8	-0.1%	2.1%
O=C1c2ccccc2C(=O)N1OCc1cccc(Cl)c1	5.7%	-6.2%	4.1%	12.5	-4.0%	3.0%
Cc1ccc2[nH]c(=O)c(-c3nc4ccccn4c3NCc3ccco3)cc2c1	31.6µM*	-6.0%	-1.9%	-3.8	4.4%	0.0%
Clc1ccc(-c2nc3cnccn3c2Nc2ccc3c(c2)OCO3)cc1	u	-0.8%	8.3%	-1.1	1.4%	-15.6%
c1cncc(-c2nc3ccccn3c2Nc2ccc3c(c2)OCCO3)c1	17.7%	-5.2%	-5.6%	-17.5	-2.3%	-1.1%
